Active and inactive are the calls of the source.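 Rule for the calls, unless noted: active = normalized viability below 100% at a tested concentration; inactive = the rest.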
Legend:
[1] = drug combination growth inhibition, ovarian cancer – cell-based, oncology-focused library, rucaparib conditional, profiling panel (AID 1508598); settings: patient-derived ovarian cancer cells, CellTiter-Glo viability, 144 h, hits give low values
[2] = target: NAD(+) hydrolase SARM1 (Homo sapiens) (UniProt Q6SZW1); experiment: blocking NAD cleavage by SARM1 SAM-TIR – cell lysate, NAD-Glo luminescence (AID 1508614;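 active = compound whose remaining NAD level is above about 45 nM, limit read from the data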;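 note: higher remaining NAD means stronger inhibition of SARM1 NADase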); settings: SAM-TIR HEK293T lysate NADase, at 1 µM, hits give high values
[3] = at 5 µM, OCI-P5x cells, with rucaparib 20 µM, 100% = cells with rucaparib alone
[4] = at 5 µM, OCI-P5x cells, without rucaparib
[5] = at 0.000305 µM, OCI-C5x cells, with rucaparib 10 µM, 100% = cells with rucaparib alone
[6] = at 0.000305 µM, OCI-C5x cells, without rucaparib
[7] = at 0.000305 µM, OCI-P5x cells, with rucaparib 20 µM, 100% = cells with rucaparib alone
[8] = at 0.000305 µM, OCI-P5x cells, without rucaparib
[9] = at 0.00122 µM, OCI-C5x cells, with rucaparib 10 µM, 100% = cells with rucaparib alone
[10] = at 0.00122 µM, OCI-C5x cells, without rucaparib
[11] = at 0.00122 µM, OCI-P5x cells, with rucaparib 20 µM, 100% = cells with rucaparib alone
[12] = at 0.00122 µM, OCI-P5x cells, without rucaparib
[13] = at 0.00488 µM, OCI-C5x cells, with rucaparib 10 µM, 100% = cells with rucaparib alone
[14] = at 0.00488 µM, OCI-C5x cells, without rucaparib
[15] = at 0.00488 µM, OCI-P5x cells, with rucaparib 20 µM, 100% = cells with rucaparib alone
[16] = at 0.00488 µM, OCI-P5x cells, without rucaparib
[17] = at 0.0195 µM, OCI-C5x cells, with rucaparib 10 µM, 100% = cells with rucaparib alone
[18] = at 0.0195 µM, OCI-C5x cells, without rucaparib
[19] = at 0.0195 µM, OCI-P5x cells, with rucaparib 20 µM, 100% = cells with rucaparib alone
[20] = at 0.0195 µM, OCI-P5x cells, without rucaparib
[21] = at 0.0781 µM, OCI-C5x cells, with rucaparib 10 µM, 100% = cells with rucaparib alone
[22] = at 0.0781 µM, OCI-C5x cells, without rucaparib
[23] = at 0.0781 µM, OCI-P5x cells, with rucaparib 20 µM, 100% = cells with rucaparib alone
[24] = at 0.0781 µM, OCI-P5x cells, without rucaparib
[25] = at 0.313 µM, OCI-C5x cells, with rucaparib 10 µM, 100% = cells with rucaparib alone
[26] = at 0.313 µM, OCI-C5x cells, without rucaparib
[27] = at 0.313 µM, OCI-P5x cells, with rucaparib 20 µM, 100% = cells with rucaparib alone
[28] = at 0.313 µM, OCI-P5x cells, without rucaparib
[29] = at 1.25 µM, OCI-C5x cells, with rucaparib 10 µM, 100% = cells with rucaparib alone
[30] = at 1.25 µM, OCI-C5x cells, without rucaparib
[31] = at 1.25 µM, OCI-P5x cells, with rucaparib 20 µM, 100% = cells with rucaparib alone
[32] = at 1.25 µM, OCI-P5x cells, without rucaparib
[33] = at 5 µM, OCI-C5x cells, with rucaparib 10 µM, 100% = cells with rucaparib alone
[34] = at 5 µM, OCI-C5x cells, without rucaparib

NAD(+) hydrolase SARM1 (Homo sapiens), sequence (Q6SZW1 whole entry, looked up): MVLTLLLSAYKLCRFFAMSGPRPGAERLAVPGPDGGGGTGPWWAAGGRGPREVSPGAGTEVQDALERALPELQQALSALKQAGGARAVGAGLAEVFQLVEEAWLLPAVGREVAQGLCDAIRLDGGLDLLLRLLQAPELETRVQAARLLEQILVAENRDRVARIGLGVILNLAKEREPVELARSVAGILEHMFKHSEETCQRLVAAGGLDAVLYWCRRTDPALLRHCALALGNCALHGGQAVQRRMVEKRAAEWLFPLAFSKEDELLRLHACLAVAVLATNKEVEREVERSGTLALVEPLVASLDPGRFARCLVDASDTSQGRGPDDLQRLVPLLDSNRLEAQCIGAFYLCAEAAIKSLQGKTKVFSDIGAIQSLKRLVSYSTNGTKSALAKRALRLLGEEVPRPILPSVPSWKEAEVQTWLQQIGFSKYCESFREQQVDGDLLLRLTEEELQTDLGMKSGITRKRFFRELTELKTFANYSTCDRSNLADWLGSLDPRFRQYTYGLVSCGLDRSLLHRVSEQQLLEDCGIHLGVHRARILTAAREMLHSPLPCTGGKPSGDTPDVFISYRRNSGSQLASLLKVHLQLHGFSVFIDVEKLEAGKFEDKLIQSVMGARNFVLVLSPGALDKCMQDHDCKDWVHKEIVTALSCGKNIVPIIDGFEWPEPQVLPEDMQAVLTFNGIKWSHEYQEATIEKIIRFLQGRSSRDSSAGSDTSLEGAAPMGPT

CC(=O)OCC(=O)[C@]1(O)[C@H](C)C[C@H]2[C@@H]3CCC4=CC(=O)C=C[C@]4(C)[C@]3(F)[C@H](O)C[C@@]21C
active: viability [1, 3] 88.4% | viability [1, 4] 84.6%

COC1=C2C[C@H](C)C[C@@H](OC)[C@H](O)[C@H](C)/C=C(\C)[C@H](OC(N)=O)[C@@H](OC)/C=C/C=C(\C)C(=O)NC(=CC1=O)C2=O
active: viability [1, 5] 97.2% | viability [1, 6] 99.7% | viability [1, 11] 93.1% | viability [1, 15] 14.8% | viability [1, 16] 14.2% | viability [1, 17] 29.6% | viability [1, 18] 12.1% | viability [1, 19] 5.75% | viability [1, 20] 4.97% | viability [1, 21] 16.4% | viability [1, 22] 9.53% | viability [1, 23] 5.79% | viability [1, 24] 4.23% | viability [1, 25] 11.1% | viability [1, 26] 7.02% | viability [1, 27] 5.27% | viability [1, 28] 4.3% | viability [1, 29] 9.96% | viability [1, 30] 7.13% | viability [1, 31] 5.24% | viability [1, 32] 3.95% | viability [1, 33] 6.19% | viability [1, 34] 5.94% | viability [1, 3] 4.11% | viability [1, 4] 3.72%
inactive: viability [1, 7] 108% | viability [1, 8] 102% | viability [1, 9] 107% | viability [1, 10] 106% | viability [1, 12] 103% | viability [1, 13] 114% | viability [1, 14] 109%

C[C@@]12CC[C@H]3c4ccc(O)cc4C[C@@H](CCCCCCCCCS(=O)CCCC(F)(F)C(F)(F)F)[C@H]3[C@@H]1CC[C@@H]2O (stereo partly specified)
inactive: viability [1, 5] 127% | viability [1, 7] 110% | viability [1, 8] 107% | viability [1, 9] 116% | viability [1, 11] 109% | viability [1, 12] 112% | viability [1, 13] 118% | viability [1, 14] 110% | viability [1, 15] 116% | viability [1, 16] 117% | viability [1, 17] 118% | viability [1, 18] 108% | viability [1, 19] 116% | viability [1, 20] 122% | viability [1, 21] 114% | viability [1, 22] 112% | viability [1, 23] 119% | viability [1, 24] 118% | viability [1, 25] 119% | viability [1, 26] 125% | viability [1, 27] 122% | viability [1, 28] 120% | viability [1, 29] 123% | viability [1, 30] 112% | viability [1, 31] 119% | viability [1, 32] 121% | viability [1, 33] 124% | viability [1, 34] 128% | viability [1, 3] 119% | viability [1, 4] 122%
active: viability [1, 6] 99.5% | viability [1, 10] 98.6%

CCCCCCOC(=O)/N=C(\N)c1ccc(NCc2nc3cc(C(=O)N(CCC(=O)OCC)c4ccccn4)ccc3n2C)cc1
inactive: remaining NAD [2] 10 nM

CO[C@H]1C[C@@H]2CC[C@@H](C)[C@@](O)(O2)C(=O)C(=O)N2CCCC[C@H]2C(=O)O[C@H]([C@@H](C)C[C@@H]2CC[C@@H](OCCO)[C@H](OC)C2)CC(=O)[C@H](C)/C=C(\C)[C@H](O)[C@@H](OC)C(=O)[C@H](C)C[C@H](C)/C=C/C=C/C=C/1C
active: viability [1, 7] 91.8% | viability [1, 8] 83.4% | viability [1, 11] 88% | viability [1, 12] 74.1% | viability [1, 15] 85% | viability [1, 16] 72.9% | viability [1, 19] 79.5% | viability [1, 20] 72.3% | viability [1, 23] 86.3% | viability [1, 24] 73.1% | viability [1, 27] 88% | viability [1, 28] 67.8% | viability [1, 31] 73.4% | viability [1, 32] 60.4% | viability [1, 3] 69.5% | viability [1, 4] 59.4%
inactive: viability [1, 5] 103% | viability [1, 6] 135% | viability [1, 9] 106% | viability [1, 10] 120% | viability [1, 13] 120% | viability [1, 14] 115% | viability [1, 17] 115% | viability [1, 18] 112% | viability [1, 21] 111% | viability [1, 22] 119% | viability [1, 25] 110% | viability [1, 26] 111% | viability [1, 29] 115% | viability [1, 30] 103% | viability [1, 33] 123% | viability [1, 34] 120%

C[C@H](O[C@H]1OCCN(Cc2n[nH]c(=O)[nH]2)[C@H]1c1ccc(F)cc1)c1cc(C(F)(F)F)cc(C(F)(F)F)c1
inactive: viability [1, 5] 106% | viability [1, 6] 113% | viability [1, 7] 100% | viability [1, 8] 105% | viability [1, 9] 111% | viability [1, 10] 113% | viability [1, 11] 109% | viability [1, 12] 105% | viability [1, 13] 122% | viability [1, 14] 123% | viability [1, 15] 110% | viability [1, 16] 114% | viability [1, 17] 108% | viability [1, 18] 114% | viability [1, 19] 115% | viability [1, 20] 112% | viability [1, 21] 117% | viability [1, 22] 125% | viability [1, 23] 117% | viability [1, 24] 117% | viability [1, 25] 116% | viability [1, 26] 130% | viability [1, 27] 112% | viability [1, 28] 119% | viability [1, 29] 120% | viability [1, 30] 144% | viability [1, 31] 117% | viability [1, 32] 113% | viability [1, 34] 147%
active: viability [1, 33] 80.9% | viability [1, 3] 36.6% | viability [1, 4] 97.5%

Source: PubChem BioAssay
